# Sampled rows, rich in hits. Any-hit rate of the full collection: about 3.2%.
# rCAG RNA binder: r(CAG) repeat RNA binding; TO-PRO-1 dye displacement fluorescence; inhibition, % at 3 µM; actives 1.3% (n = 370,000); AID 651821;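 active = inhibition above the plate cutoff, the mean of all test compounds on that plate plus 3 SD, cut at about 35% in these data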;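 note: 0% = DMSO alone and 100% = 100 µM mitoxantrone as full dye displacement; higher means more dye released from RNA so lower well fluorescence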
# bovine MsrA act: activates bovine MsrA enzyme; actives 0.3% (n = 360,000); purified bovine MsrA, absorbance read-out; activation, % at 10.6 µM; AID 602163; in the data active = activation above about 7.5%;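 note: 0% = vehicle and 100% = reference activator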
# NadD inh: inhibitors of Staphylococcus aureus NadD | purified NadD enzyme, colorimetric absorbance read-out | inhibition, % at 20 µM | actives 0.78% (n = 360,000); in the data active = inhibition above about 26%
# DSG3 Ab inh: blocks pemphigus antibody binding to human desmoglein-3 | P32926 | DSG3-coupled beads, scFv-anti-DSG3-GFP binding, flow cytometry; stronger effect = lower value | binding (percent of control), % at 10 µM | actives 0.48% (n = 310,000);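 active = binding more than 3 SD below its plate's average and above zero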;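 note: hits lower antibody fragment binding to DSG3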
# Target sequence (P32926 whole entry, looked up, the tested form may be a part): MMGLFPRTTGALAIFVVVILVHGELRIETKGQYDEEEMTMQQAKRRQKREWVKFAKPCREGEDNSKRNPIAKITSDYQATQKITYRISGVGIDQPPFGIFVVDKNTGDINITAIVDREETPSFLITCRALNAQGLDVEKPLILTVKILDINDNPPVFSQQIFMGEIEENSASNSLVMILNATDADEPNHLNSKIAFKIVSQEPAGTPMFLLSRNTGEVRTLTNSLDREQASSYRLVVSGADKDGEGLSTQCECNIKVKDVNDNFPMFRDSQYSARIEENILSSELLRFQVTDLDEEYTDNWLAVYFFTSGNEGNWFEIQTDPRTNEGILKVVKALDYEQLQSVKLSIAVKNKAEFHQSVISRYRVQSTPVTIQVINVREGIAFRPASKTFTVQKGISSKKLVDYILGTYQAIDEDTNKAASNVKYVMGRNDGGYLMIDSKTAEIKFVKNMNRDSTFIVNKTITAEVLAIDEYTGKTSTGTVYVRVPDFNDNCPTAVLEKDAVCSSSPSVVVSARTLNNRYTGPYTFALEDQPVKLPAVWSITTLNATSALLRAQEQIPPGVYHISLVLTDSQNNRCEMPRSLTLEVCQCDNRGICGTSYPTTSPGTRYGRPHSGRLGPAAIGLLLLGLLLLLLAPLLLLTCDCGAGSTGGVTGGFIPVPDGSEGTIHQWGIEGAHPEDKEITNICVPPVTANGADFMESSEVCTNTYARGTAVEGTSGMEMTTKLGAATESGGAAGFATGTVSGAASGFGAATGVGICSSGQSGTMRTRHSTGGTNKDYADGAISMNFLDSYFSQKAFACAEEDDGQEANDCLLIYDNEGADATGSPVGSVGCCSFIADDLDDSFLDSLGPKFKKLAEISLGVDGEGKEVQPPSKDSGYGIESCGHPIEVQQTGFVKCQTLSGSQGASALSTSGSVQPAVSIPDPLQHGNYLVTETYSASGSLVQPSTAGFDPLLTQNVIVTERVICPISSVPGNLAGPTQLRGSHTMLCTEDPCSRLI
# DAGLB inhibitor: diacylglycerol lipase beta (human) inhibition. Q8NCG7. HEK293T DAGLB membrane lysate, EnzChek fluorogenic substrate. inhibition, % at 5.17 µM. actives 0.059% (n = 340,000); in the data active = inhibition above about 34%;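 note: 0% = enzyme with vehicle and 100% = wells lacking enzyme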
# MsrA inhibitor: inhibits bovine methionine sulfoxide reductase A; inhibition, % at 15.5 µM; actives 0.75% (n = 360,000); purified bovine MsrA, absorbance read-out; in the data active = inhibition above about 4.5%;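 note: 0% = vehicle wells with enzyme and 100% = reference inhibitor wells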
# rCAG binder conf: r(CAG) RNA repeat binding, confirmation; TO-PRO-1 dye displacement fluorescence; actives 70% (n = 4,300); inhibition, % at 3 µM; AID 652065; shares compounds with rCAG RNA binder;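 active = inhibition above a per-plate cutoff, the mean inhibition of sample wells plus 3 SD, cut at about 35% in these data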;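 note: loss of TO-PRO-1 fluorescence as compound displaces dye from 1x1 AA loop RNA; 0% = DMSO only wells and 100% = 100 µM mitoxantrone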
# dCAG dye counter: disrupts DNA CAG TO-PRO-1 complex, flagging rCAG hits; shares compounds with rCAG RNA binder; d(CAG) DNA oligo TO-PRO-1 dye displacement, fluorescence; inhibition, % at 3 µM; actives 94% (n = 4,300); AID 652068;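 active = inhibition above its plate's cutoff, the mean test-well inhibition plus 3 SD, cut at about 4.8% in these data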;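 note: 0% = DNA dye mix with DMSO and 100% = 100 µM mitoxantrone; hits displace the dye from DNA and so lower well fluorescence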
# DNA CAG DR: counter-screen for rCAG binders: inhibitors of DNA CAG TO-PRO-1 complex | shares compounds with rCAG RNA binder | DNA CAG/GTC duplex TO-PRO-1 dye displacement fluorescence | IC50, µM | actives 20% (n = 250) | AID 686960; in the data active = IC50 below about 10 µM
# * = called active by the depositor; i = inactive; nt = no result given.
SMILES,rCAG RNA binder,bovine MsrA act,NadD inh,DSG3 Ab inh,DAGLB inhibitor,MsrA inhibitor,rCAG binder conf,dCAG dye counter,others
CCn1cc(/C=C(\NC(=O)c2cc(OC)c(OC)c(OC)c2)C(=O)NCCCN2CCOCC2)c2ccccc21,-5.7,-2.1,-5.1,97.6,-1.1,1.8,nt,nt,
Nn1c(SCc2c(Cl)cccc2Cl)nnc1-c1n[nH]c2c1CCC2,1.2,nt,nt,nt,nt,nt,nt,nt,
CCOc1cc(C(=O)Nc2ccc(S(=O)(=O)Nc3onc(C)c3C)cc2)cc(OCC)c1OCC,46.1*,-3.1,2.5,95.0,6.9,-0.7,51.8*,19.9*,
COc1ccc(-c2csc(CCn3nc(C)cc3C)n2)cc1,-8.6,-3.8,14.1,103.5,-3.4,1.6,nt,nt,
Oc1cc(O)cc(C=Cc2ccc(O)c(O)c2)c1,38.1*,nt,nt,nt,nt,3.4,29.4,14.7*,
CC(C)(C)c1ccc(C(=O)NCCC(=O)Nc2ccc(S(=O)(=O)Nc3nccs3)cc2)cc1,57.2*,0.2,11.1,106.8,7.8,-2.2,54.2*,20.0*,
Cc1ccccc1CN1CCCCC(NC(=O)c2ccccc2F)C1=O (stereo unspecified),2.7,nt,nt,nt,nt,nt,nt,nt,
CCC(C)C(=O)Nc1nc(C)c(-c2csc(Nc3cc(OC)ccc3OC)n2)s1 (stereo unspecified),22.5,-1.9,7.2,110.0,1.1,0.1,nt,nt,
C=CCNc1nc2ccccc2nc1NS(=O)(=O)c1ccc(Br)cc1,48.8*,-0.5,-1.7,102.4,10.6,1.1,41.8*,9.8*,
C/C(C=NNC(=O)c1cc(-c2ccc(C)c(C)c2)n[nH]1)=C/c1ccco1,20.1,nt,nt,nt,nt,nt,nt,nt,
CNC(=O)C[C@@H]1CC[C@@H]2[C@H](COc3ccc(NC(=O)c4cccc(F)c4)cc3C(=O)N2C)O1,1.2,nt,nt,nt,nt,nt,nt,nt,
COC(=O)C1CN(Cc2cn(Cc3ccc(C)cc3)nn2)CCS(=O)(=O)N1Cc1ccc(Cl)cc1 (stereo unspecified),6.4,nt,nt,nt,nt,nt,nt,nt,
C[C@@H]1CN([C@@H](C)CO)S(=O)(=O)c2ccc(Br)cc2O[C@@H]1CN(C)S(=O)(=O)c1ccc(F)cc1,6.8,nt,nt,nt,nt,0.2,nt,nt,
O=C(O)c1cc(S(=O)(=O)N2CCN(S(=O)(=O)c3ccc4ccccc4c3)CC2)ccc1Br,53.4*,-1.2,6.6,115.7,10.1,0.6,43.4*,14.8*,
COC(=O)/C=C1\OC(C2CC2)c2ccccc21 (stereo unspecified),2.6,nt,nt,nt,nt,-0.2,nt,nt,
COc1ccc(N2CCN(CCNS(=O)(=O)c3ccc(F)cc3)CC2)cc1,-1.2,nt,nt,nt,nt,nt,nt,nt,
O=C(O)c1ccc(N/N=C/c2cn(Cc3ccc(F)cc3)c3ccccc23)cc1,80.9*,-14.3,18.0,99.3,4.6,2.5,75.1*,34.9*,
CCCN(C)C1CN(Cc2cn(Cc3cccc(Cl)c3)nn2)S(=O)(=O)C1 (stereo unspecified),-1.7,-8.1,-2.1,nt,nt,1.6,nt,nt,
COc1cc(NS(=O)(=O)c2ccc(NC(=S)NC(=O)/C=C/c3ccco3)cc2)ncn1,56.7*,-6.7,22.8,98.5,4.3,3.5,47.9*,15.9*,
COc1ccc(C(C(=O)N(C)C2CCCC2)N(Cc2ccc(F)cc2)C(=O)c2sccc2Cl)cc1OC (stereo unspecified),0.0,nt,nt,nt,nt,nt,nt,nt,
COc1ccccc1-n1c(SCC(=O)O)nc2c(sc(=S)n2-c2ccc(C)c(C)c2)c1=O,48.0*,-4.0,1.5,93.0,10.9,2.5,71.7*,33.3*,DNA CAG DR=>29.9
COc1ccc(Cl)cc1Nc1nc(-c2sc(NC(=O)c3ccco3)nc2C)cs1,35.4*,-1.5,24.0,99.8,2.3,0.3,33.5,17.0*,
Cc1ccc(C2=Nn3c(COc4ccc(Cl)cc4)nnc3SC2CC(=O)O)cc1 (stereo unspecified),47.1*,-3.5,2.8,108.7,4.3,-0.9,41.5*,10.5*,
CCc1nnc(NS(=O)(=O)c2ccc(NC(=O)c3cccc([N+](=O)[O-])c3)cc2)s1,45.1*,-1.4,-2.7,100.4,5.2,-0.5,27.4,4.9*,
CCOC(=O)COc1ccc(Br)cc1/C=C\c1[nH]c(=O)[nH]c(=O)c1[N+](=O)[O-],83.7*,-4.5,1.8,99.2,7.9,4.0,43.5*,10.5*,
SMILES,rCAG RNA binder,bovine MsrA act,NadD inh,DSG3 Ab inh,DAGLB inhibitor,MsrA inhibitor,rCAG binder conf,dCAG dye counter,others
CC1CCCN(C(=O)c2cccc(S(=O)(=O)Nc3cc(C(F)(F)F)ccc3Cl)c2)C1 (stereo unspecified),61.7*,-3.3,9.3,99.1,15.7,-0.5,60.5*,26.6*,
O=C(Nc1cccc(S(=O)(=O)Nc2ccc(Cl)cc2)c1)c1cc2c(s1)CCCC2,43.0*,-4.8,21.4,77.7,-5.3,-1.1,29.2,16.8*,
N#Cc1cccc(NC(=O)OCCN2C(=O)CCC23CCC(c2ccccc2)CC3)c1 (stereo unspecified),2.7,nt,nt,nt,nt,nt,nt,nt,
COc1ccc(C(=O)NCCSCc2ccccc2Cl)cc1OC,80.2*,-0.9,-10.2,120.2,0.9,-0.8,2.6,0.1,
COc1ccc2[nH]c3c(C)c4ccncc4c(C)c3c2c1,37.4*,1.8,36.5*,nt,-0.6,-0.2,24.7,27.2*,
C=CCn1c(SCC(=O)Nc2ccccc2-c2ccccc2)nnc1-c1ccc(Cl)cc1,5.3,nt,nt,nt,nt,nt,nt,nt,
C=CCNC(=O)c1onc(CSc2cccc3ccccc23)c1C(=O)O,40.4*,-3.2,-6.0,97.1,9.6,0.1,29.1,5.2*,
Nc1cc(S(=O)(=O)Nc2cc(Cl)ccc2Cl)ccc1N1CCCC1,16.1,0.3,3.1,98.7,2.1,0.8,nt,nt,
C=CCSc1nnc(NC(=O)c2cccc(S(=O)(=O)N(C)c3ccccc3)c2)s1,47.8*,2.6,5.6,100.9,5.9,1.3,44.3*,14.1*,
COc1ccccc1Nc1nc(-c2sc(N)nc2C)cs1,17.4,-2.5,18.8,101.2,3.7,0.0,nt,nt,
COc1cc(OC)cc(C(=O)NCC2CCN(C(=O)C(=O)c3cc4ccccc4o3)CC2)c1,5.8,nt,nt,nt,nt,1.2,nt,nt,
CC(C)=C[C@H]1C[C@H](C)[C@H]2CC[C@H](C)c3c(O)c(O[C@H]4OC[C@H](O)[C@@H](O)[C@@H]4O)c(C)c1c32,-2.6,-9.2,-2.3,nt,nt,-0.2,nt,nt,
